Experimental data: PubChem BioAssay (NCI)
The panel holds about 83,000 compounds, 20% with a hit somewhere; the sample as a whole holds those more often.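 For each line, cells grew in 96-well plates with the test compound present at a single concentration for 48 hours.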 Values without a mark were called inactive. Active and inactive are the calls of the source. How the source made its calls: active means growth percent below 10; inactive means the rest.

Experiments:
Assay in all cases: NCI-60 one-dose screen, 48 h (100 = growth as untreated, 0 = no growth, -100 = all killed)
Details in all cases: 10 µM unless noted
DU-145 prostate = tested on: DU-145 prostate
K-562 leukemia = tested on: K-562 leukemia
MALME-3M melanoma = tested on: MALME-3M melanoma
MDA-MB-231 breast = tested on: MDA-MB-231 breast
RXF 393 renal = tested on: RXF 393 renal
SF-268 CNS = tested on: SF-268 CNS
SF-539 CNS = tested on: SF-539 CNS
M14 melanoma = tested on: M14 melanoma
SF-295 CNS = tested on: SF-295 CNS
UACC-257 melanoma = tested on: UACC-257 melanoma

SMILES	growth (DU-145 prostate)	growth (K-562 leukemia)	growth (MALME-3M melanoma)	growth (MDA-MB-231 breast)	growth (RXF 393 renal)	growth (SF-268 CNS)	growth (SF-539 CNS)	growth (M14 melanoma)	growth (SF-295 CNS)	growth (UACC-257 melanoma)
NC1=CSC2=N/C(=C\c3ccc(Cl)cc3)C(=O)N12	77.9%	40.1%	64.9%	83.2%	65.7%	90.4%	90.4%	76.8%	–	–
COc1ccc(/C=N\NC(=O)c2ccncc2)cc1O	99.4%	96.4%	78.9%	94.8%	–	99%	107%	101%	92.5%	89.1%
COc1cc(OC)c(/C=C/c2cc[n+](C)c3ccccc23)c(OC)c1	18.5%	7.21% (active)	5.28% (active)	22.5%	–	15.7%	12%	36.2%	-48.8% (active)	-24.7% (active)
O=C(N/N=C/c1ccc(O)cc1O)c1cccnc1	48.4%	26.7%	61.8%	62.5%	–	43.6%	29.5%	39.3%	15.6%	-3.63% (active)
Cc1cc(Nc2nc(-c3cccnc3)nc3ccccc23)n[nH]1	74.3%	48.1%	99.1%	95.7%	–	58.1%	34.7%	72.5%	53.3%	59.7%
CCCCCCCCCCCCCCCC[N+]1(CC)CCCC1	-92.2% (active)	-34.9% (active)	-49.9% (active)	-61.6% (active)	–	-57% (active)	-28.4% (active)	-45% (active)	-70.1% (active)	-46% (active)
O=C1Nc2ccccc2C12CC(c1ccc(Cl)cc1)=NN2 (centres undefined)	115%	94.5%	105%	89.8%	99.4%	106%	99.2%	98.7%	–	–
CCOC(=O)c1nc(Nc2cc(C)[nH]n2)c2ccccc2n1	109%	99.9%	116%	108%	–	101%	95.5%	80.9%	107%	106%
O=C1Nc2ccccc2C12CC(c1ccccc1)=NN2 (centres undefined)	88.1%	18.5%	40.1%	55.4%	90.6%	67.1%	47%	38.1%	–	–
C#Cc1nc2ccccc2c(=O)[nH]1	-41.8% (active)	-24.6% (active)	-64.2% (active)	-57.5% (active)	–	-70.4% (active)	-70.1% (active)	-11.2% (active)	41.3%	-21.6% (active)
CCOC(=O)CC(C)=N	121%	110%	99.9%	103%	–	130%	97.6%	102%	111%	102%
CC(=O)Oc1cc2cnc3c4cc(OC(C)=O)c(OC(C)=O)cc4ccc3c2cc1OC(C)=O	16.6%	6.46% (active)	6.96% (active)	26.3%	–	12.2%	-10.8% (active)	13.9%	13.9%	20.6%
COc1cc(-c2cc(-c3nc4ccc(Cl)cc4[nH]3)[nH]n2)cc(OC)c1OC	57.8%	43.2%	50.4%	81.1%	46.6%	81.7%	–	38.1%	–	62.9%
COc1cccc(-n2cc(-c3nc(Nc4cc(C)[nH]n4)c4ccccc4n3)nn2)c1	66.4%	27%	42.9%	63.4%	–	64.1%	52.9%	54.1%	37.7%	83.4%
Cc1csc2ccc(Cl)cc12	110%	106%	97.7%	97%	–	108%	96.8%	101%	–	102%
CC/C(=C(\c1ccccc1)c1ccc(OCCNC)cc1)c1ccccc1	-66.8% (active)	-5.96% (active)	-92.9% (active)	–	-97.6% (active)	1.29% (active)	-98% (active)	-89.7% (active)	-99.3% (active)	-68.4% (active)

SMILES	growth (DU-145 prostate)	growth (K-562 leukemia)	growth (MALME-3M melanoma)	growth (MDA-MB-231 breast)	growth (RXF 393 renal)	growth (SF-268 CNS)	growth (SF-539 CNS)	growth (M14 melanoma)	growth (SF-295 CNS)	growth (UACC-257 melanoma)
Cc1cccc(NC(=O)c2sc3nc4c(cc3c2N)C(=O)CCC4)c1	9.01% (active)	18.8%	–	36.6%	22.7%	64.8%	-27.7% (active)	21.8%	20.6%	76.3%
COc1cccc2c1C(=O)c1c(O)c3c(c(O)c1C2=O)C[C@@](O)(/C(C)=N/NC(=O)c1ccc(Cl)cc1)C[C@@H]3OC1CC(N)C(O)C(C)O1 (some centres undefined)	-0.501% (active)	-19.5% (active)	-74.6% (active)	-1.48% (active)	–	-54.8% (active)	-45.5% (active)	-60% (active)	-60.4% (active)	-57.1% (active)
CC(=O)OCC1OC(OC2=C(CC=C(Cl)Cl)C(=O)c3ccccc3C2=O)C(OC(C)=O)C(OC(C)=O)C1OC(C)=O (centres undefined)	104%	-12.5% (active)	51.6%	69.5%	–	88.8%	90.5%	110%	–	94%
O=C(NC(Cc1ccccc1)C(=O)CCl)OCc1ccccc1 (centres undefined)	93.5%	13.7%	72.4%	73.9%	–	63.2%	62.4%	80.1%	–	87.2%
COC1C/C(=N\O)C2OC(c3ccccc3)OCC2O1 (centres undefined)	109%	97.3%	100%	105%	–	109%	101%	104%	–	68.1%
CCN(CC)c1ccc(CNc2cc(C)nc3ccc(OC)cc23)cc1	58.7%	-35.6% (active)	-77.5% (active)	–	77%	72.7%	76%	48.8%	16.5%	18.7%
O=[N+]([O-])c1c(F)cccc1Nc1cccc(F)c1	108%	95.4%	–	–	102%	105%	102%	103%	87%	93.2%
C[C@@H]1CC[C@@H]2[C@@H]1[C@H](OC(=O)/C=C/c1ccccc1)[C@]1(C3CCCCC3)C[C@@H](OC(=O)CO)[C@@]2(C)O1	81.5%	–	104%	84.7%	26.9%	32.1%	89.6%	89.9%	87.5%	67.8%
O=C1C=CC(Nc2ccccc2[N+](=O)[O-])C1Nc1ccccc1[N+](=O)[O-] (centres undefined)	-69.1% (active)	5.11% (active)	-89.7% (active)	–	-96.4% (active)	75.8%	-93.6% (active)	-68.9% (active)	67.5%	28.7%
Nc1c(C(=O)Nc2ccccc2Cl)sc2nc3c(cc12)CCCCCC3	56.3%	23.3%	-13.3% (active)	–	-34.6% (active)	38.4%	14.3%	34.5%	36.6%	58.4%
COc1cccc(NC(=O)c2sc3nc4c(cc3c2N)CN(Cc2ccccc2)CC4)c1	66.1%	33.2%	–	62.5%	49.3%	42.9%	30.5%	68.2%	49.6%	61.2%
Cc1ccc(NC(=O)c2sc3nc4c(cc3c2N)C(=O)CCC4)cc1C	8.18% (active)	11.7%	48.8%	35.3%	–	42.7%	-10.4% (active)	8.39% (active)	8.72% (active)	54.2%
COc1ccc2nc(NC(=O)c3cccnc3Nc3cc(OC)c(OC)c(OC)c3)sc2c1	-56.1% (active)	15.7%	–	-9.82% (active)	-39.2% (active)	-73.1% (active)	-57.1% (active)	48.4%	54.2%	49.9%
O=C(O)C(O)C(O)C(=O)O.[NH-]C1CCCCC1[NH-].[Pt+2] (centres undefined)	107%	105%	127%	98.7%	–	104%	105%	103%	–	122%
Cc1ccc(Nc2c(C(N)=O)cnc3ccc(-c4csc(N)n4)cc23)cc1	103%	113%	–	98.8%	98.3%	106%	92%	98.6%	98.7%	101%
